A number with no mark means an inactive call. Records with an inconclusive call do not appear. The source made the active and inactive calls. Unless noted, calls follow the shape of the dose curve; as a rule, active = well fitted curve in the direction sought with a large enough effect in the repeat runs; inconclusive = weak or mixed curves; inactive = no such curve, though single readings can be large; an effect the other way counts as inactive or inconclusive.

Here are results for eight compounds from PubChem BioAssay (Tox21).

The target of assay [1] is Luciferin 4-monooxygenase (Photinus pyralis) (UniProt P08659). Nature of the assay: qHTS assay to identify small molecule inhibitors of firefly luciferase (AID 1224835). Also: nearly all actives have a fitted effect of over 25% in size. An outline of the steps: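 Inhibition of purified Photinus luciferase is measured by luminescence. Substrate levels (D-luciferin, ATP) sit at their KM values. Each compound is tested in a concentration series.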
Sequence of Luciferin 4-monooxygenase (Photinus pyralis) (P08659 whole entry, looked up): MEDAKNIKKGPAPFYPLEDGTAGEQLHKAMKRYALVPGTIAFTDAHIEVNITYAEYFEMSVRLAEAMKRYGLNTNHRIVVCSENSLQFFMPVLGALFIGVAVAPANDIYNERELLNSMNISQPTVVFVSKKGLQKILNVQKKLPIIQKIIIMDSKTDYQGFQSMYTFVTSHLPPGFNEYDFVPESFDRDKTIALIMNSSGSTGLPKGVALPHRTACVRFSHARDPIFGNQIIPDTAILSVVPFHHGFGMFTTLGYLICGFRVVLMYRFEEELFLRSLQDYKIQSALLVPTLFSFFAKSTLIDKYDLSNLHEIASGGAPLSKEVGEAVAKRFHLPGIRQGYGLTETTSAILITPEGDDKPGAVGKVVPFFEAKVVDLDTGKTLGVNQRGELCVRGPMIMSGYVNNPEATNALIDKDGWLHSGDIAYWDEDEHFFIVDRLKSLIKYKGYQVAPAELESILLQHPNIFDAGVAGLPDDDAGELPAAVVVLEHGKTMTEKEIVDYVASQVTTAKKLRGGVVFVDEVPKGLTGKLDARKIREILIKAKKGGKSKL
(In general: qHTS replaces the single test concentration by a dilution series.)

A short description of assay [2]: qHTS assay to identify small molecule agonists of the constitutive androstane receptor (CAR) signaling pathway - cell viability counter screen (AID 1224836). Also: nearly all actives have a fitted effect of over 45% in size. Summed up: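 Cells were seeded and incubated 4 hrs. Compounds were added across 15 concentrations together with PK11195 at 0.75 uM final. Plates were incubated 23 hrs at 37 C. CellTiter-Fluor was added and fluorescence measured.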

Assay [3] can be described thus: qHTS assay to identify small molecule antagonists of the estrogen related receptor signaling pathway with the pleiotropic PPARgamma coactivator (PGC) from Tox21 10K library - cell viability counter screen (AID 1224840; active = well fitted cell-killing curve with a large enough effect in the repeat runs, not every such curve was filed as active; also: nearly all actives have a fitted effect of over 40% in size). An outline of the steps: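 Compounds in DMSO, alongside positive and negative controls, were pinned onto PGC/ERR cells (2,000 per well). Exposure lasted 17.5 hours at 37 C, followed by a 30-minute CellTiter-Fluor incubation and fluorescence reading.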

Assay [4] in a line: qHTS assay to identify small molecule antagonists of the estrogen related receptor signaling pathway with the pleiotropic PPARgamma coactivator (PGC) from Tox21 10K library (AID 1224841; call rule not given here; also: actives are mostly falling curves and most rising ones were filed inactive; nearly all actives have a fitted effect of over 50% in size; also: potency is read from the fitted curve at half-maximal effect). Summed up:
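Compound exposure ran 18 hours at 37 C in PGC/ERR cells (2,000/well) that had first rested 6 hours in a 37 C/5% CO2 incubator. Luciferase activity was then detected with One-Glo after a 30-minute room-temperature step.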

Assay [5] is described as follows: qHTS assay to identify small molecule agonists of the estrogen related receptor signaling pathway with the pleiotropic PPARgamma coactivator (PGC) from Tox21 10K library (AID 1224842). Also: nearly all actives have a fitted effect of over 15% in size. An outline of the steps: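 Luminescence from One-Glo (30 min, room temperature) measured after PGC/ERR cells had 18 h at 37 C with pinned compound (23 nL in DMSO). Cells had been seeded at 2,000 per well and pre-incubated 6 h.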

Assay [6] concerns the target Thyrotropin receptor (Homo sapiens) (UniProt P16473). The experiment in a line: qHTS assay to identify small molecule agonists of the thyroid stimulating hormone receptor (TSHR) signaling pathway (AID 1224843; calls by dose curve; also: nearly all actives have a fitted effect of over 45% in size). An outline of the steps: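 Screening of the Tox21 10K collection used HEK293 cells engineered with TSHR at 800 cells per well. After a 30-min room-temperature compound exposure, HTRF cAMP reagents were added and fluorescence recorded 1 h later.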

The nature of assay [7]: qHTS assay to identify small molecule agonists of the hypoxia (HIF-1) signaling pathway - cell viability counter screen (AID 1224844; calls by dose curve; also: nearly all actives have a fitted effect of over 50% in size). Summed up:
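Luminescent ATP content (CellTiter-Glo, 30 min, room temperature) served as the viability measure in HRE-bla ME-180 cells exposed to compounds for 17 hrs in low-serum medium (0.5% dialyzed FBS).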

Assay [8] is described as follows: qHTS assay to identify small molecule agonists of the hypoxia (HIF-1) signaling pathway (AID 1224846; active = well fitted activation curve with a large enough effect in the signal ratio in the repeat runs, not every such curve was filed as active; the % refers to the signal ratio). Summed up: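 Measured by blue/green FRET after loading CCF4-AM: beta-lactamase expressed from a hypoxia response element in ME-180 cells. Test agents were delivered in DMSO and left 17 hrs; cells had been plated 5 hrs earlier in low-serum (0.5% dialyzed FBS) medium.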

Assay [9] in a line: qHTS assay to identify small molecule agonists of H2AX - cell viability counter screen (AID 1224847; calls by dose curve; also: top concentration of the series differs between compounds; nearly all actives have a fitted effect of over 30% in size). An outline of the steps:
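Cytotoxicity counter screen in wild-type CHO-K1 cells: a 3 hr compound treatment at 37C across 15 concentrations, followed by CellTiter-Glo luminescence to gauge viable cells.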

The nature of assay [10]: qHTS assay to identify small molecule antagonists of the estrogen related receptor (ERR) signaling pathway from Tox21 library (AID 1224848). Also: nearly all actives have a fitted effect of over 50% in size. Also: potency is read from the fitted curve at half-maximal effect. An outline of the steps:
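Antagonist-mode screen of the Tox21 10K library in an NTP-provided ERR reporter cell line; 18 h compound exposure at 37 C, luminescence measured with ONE-Glo.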

Assay [11] is described as follows: qHTS assay to identify small molecule agonists of the estrogen related receptor (ERR) signaling pathway from Tox21 library (AID 1224849; calls by dose curve; also: nearly all actives have a fitted effect of over 15% in size). Conditions: ERR reporter cell line, ONE-Glo luciferase, 18 h; at 92.4 µM (top of the series) unless noted. Summed up: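 We plated ERR reporter cells, waited 6 h, added compounds in DMSO by pin tool and incubated them 18 h at 37 C. ONE-Glo was then added and luminescence read after 30 min.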

Assay [12] in a line: qHTS RealTime-Glo MT Cell Viability Assay in HepG2 cells - 24 hour (AID 1224867). Also: nearly all actives have a fitted effect of over 50% in size. An outline of the steps:
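Real-time, nonlytic viability: 600 HepG2 cells/well mixed with NanoLuc enzyme plus prosubstrate; 5 h settle, compound (DMSO) added by pintool; luminescence monitored over 40 h at 37 C.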

Assay [13] can be described thus: qHTS RealTime-Glo MT Cell Viability Assay in HEK293 cells - 32 hour (AID 1224868). Also: nearly all actives have a fitted effect of over 50% in size. Also: potency is read from the fitted curve at half-maximal effect. An outline of the steps:
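Cells + reagent dispensed (600 cells/well, HEK293) → 5 h at 37 C/5% CO2 → 23 nL compound in DMSO pinned → 40 h at 37 C → luminescence read at 0, 8, 16, 24, 32, 40 h.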

The nature of assay [14]: A CellTox Green Cytotoxicity Assay to monitor cytotoxicity in HEK293 cells - 0 hour (AID 1224869). Also: nearly all actives have a fitted effect of over 50% in size. An outline of the steps: (§1)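 Each value comes from one timepoint of a single continuous run in which HEK293 cells with CellTox Green were exposed to compound for up to 40 h at 37 C, dye fluorescence rising with cell death.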
Assay [15] can be described thus: qHTS assay to identify small molecule agonists of H2AX (AID 1224845; active = well fitted activation curve with a large enough effect in the signal ratio in the repeat runs, not every such curve was filed as active; the % refers to the signal ratio). Summed up:
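Phospho-H2AX Ser139 measured by HTRF (ex 320 nm; em 665 and 620 nm) after 24 hr antibody incubation. Compounds, 15 concentrations, 0.76% DMSO, were applied to CHO-K1 cells for 3hr at 37C before lysis.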

Assay [16] can be described thus: qHTS RealTime-Glo MT Cell Viability Assay in HepG2 cells - 40 hour (AID 1224870). Also: nearly all actives have a fitted effect of over 50% in size. Summed up: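 Real-time viability: cells seeded at 600 per well together with NanoLuc and cell-permeant prosubstrate, compounds added after 5 h incubation. Luminescence tracked at 0, 8, 16, 24, 32 and 40 h of exposure.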
Assay [17] in a line: A CellTox Green Cytotoxicity Assay to monitor cytotoxicity in HEK293 cells - 40 hour (AID 1224871). Also: nearly all actives have a fitted effect of over 45% in size. Summed up: as §1
Assay [18] in a line: qHTS assay to identify small molecule antagonists of the constitutive androstane receptor (CAR) signaling pathway - cell viability counter screen (AID 1224837). Also: nearly all actives have a fitted effect of over 45% in size. Summed up:
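Fluorescence from CellTiter-Fluor served as the viability signal. Human hepatoma HepG2 cells stably bearing hCAR and CYP2B6-2.2kb received compound plus CITCO (50 nM final) for 23 hr.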

Assay [19] deals with Nuclear receptor subfamily 1 group I member 3 (Homo sapiens) (UniProt Q14994). Nature of the assay: qHTS assay to identify small molecule antagonists of the constitutive androstane receptor (CAR) signaling pathway (AID 1224838).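 Also: HepG2 cells stably expressing hCAR with CYP2B6 luciferase reporter stimulated by CITCO; nearly all actives have a fitted effect of over 40% in size.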 Summed up:
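Quantitative HTS in double-stable HepG2-CYP2B6-hCAR cells. After 4 h plating, cells get compound (15 concentrations) and CITCO at 50 nM final, incubate 24 h at 37 C, then ONE-Glo luminescence is read.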

Assay [20] has the same target. The experiment in a line: qHTS assay to identify small molecule agonists of the constitutive androstane receptor (CAR) signaling pathway (AID 1224839). Also: nearly all actives have a fitted effect of over 15% in size. Also: potency is read from the fitted curve at half-maximal effect.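 As to activation: HepG2 cells stably carrying human CAR and a CYP2B6 luciferase reporter.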 An outline of the steps: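 Cells were plated and incubated 4 hrs, then dosed with compounds at 15 concentrations. PK11195 was added to 0.75 uM final. After 24 hrs at 37 C, luciferase luminescence was measured.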
% is scaled to controls: 0 for no effect and ±100 for the full control effect.

Sequence of Thyrotropin receptor (Homo sapiens) (P16473 whole entry, looked up): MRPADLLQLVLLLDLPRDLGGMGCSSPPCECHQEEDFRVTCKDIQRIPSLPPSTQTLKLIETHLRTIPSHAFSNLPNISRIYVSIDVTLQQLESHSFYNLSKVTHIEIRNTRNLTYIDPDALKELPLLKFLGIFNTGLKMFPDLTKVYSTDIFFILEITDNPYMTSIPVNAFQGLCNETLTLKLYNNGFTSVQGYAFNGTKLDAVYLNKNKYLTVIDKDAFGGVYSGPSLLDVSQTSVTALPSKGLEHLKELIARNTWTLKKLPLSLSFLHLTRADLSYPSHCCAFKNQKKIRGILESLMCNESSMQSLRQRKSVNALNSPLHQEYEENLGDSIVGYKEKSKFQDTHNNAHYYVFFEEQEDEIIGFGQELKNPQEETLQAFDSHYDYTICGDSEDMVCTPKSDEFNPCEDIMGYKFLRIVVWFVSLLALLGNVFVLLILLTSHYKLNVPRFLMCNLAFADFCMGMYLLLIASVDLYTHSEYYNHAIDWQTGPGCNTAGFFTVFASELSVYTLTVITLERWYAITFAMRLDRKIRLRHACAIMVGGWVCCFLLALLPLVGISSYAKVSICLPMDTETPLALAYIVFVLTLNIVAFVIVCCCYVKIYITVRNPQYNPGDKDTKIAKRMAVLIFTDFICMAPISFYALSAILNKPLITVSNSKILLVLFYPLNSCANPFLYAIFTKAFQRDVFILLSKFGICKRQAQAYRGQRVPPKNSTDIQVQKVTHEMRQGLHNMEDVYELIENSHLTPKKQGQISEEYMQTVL
Sequence of Nuclear receptor subfamily 1 group I member 3 (Homo sapiens) (Q14994 whole entry, looked up): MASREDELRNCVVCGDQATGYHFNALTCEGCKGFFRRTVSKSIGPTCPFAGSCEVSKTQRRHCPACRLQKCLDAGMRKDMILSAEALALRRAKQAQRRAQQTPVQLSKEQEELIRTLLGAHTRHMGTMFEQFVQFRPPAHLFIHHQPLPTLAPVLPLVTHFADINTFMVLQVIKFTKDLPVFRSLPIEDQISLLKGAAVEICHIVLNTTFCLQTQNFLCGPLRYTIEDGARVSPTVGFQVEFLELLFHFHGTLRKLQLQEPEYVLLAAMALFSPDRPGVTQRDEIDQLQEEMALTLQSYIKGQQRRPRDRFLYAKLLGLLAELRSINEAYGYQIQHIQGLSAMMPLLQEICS

On to `CN1CCC(O)(c2ccc(F)cc2)C(C(=O)c2ccc(F)cc2)C1` (stereo unspecified), for which the Potency result in assay [1], in assay [2], in [3], in assay [4], in [6] and in [7] was “inactive” in each case. Further, the Potency entry in assay [9], in [10], in [12], in assay [13] and in assay [14] was “inactive” throughout. Besides, the call in assay [5] and in [8] was inactive. Further, the activity change, positive = activation in assay [11] is 0.426% [at 42.5 µM].
As to `NC(=O)c1cc([N+](=O)[O-])cc([N+](=O)[O-])c1`, the Potency result in assay [1], in assay [2], in [3], in [7], in [15] and in assay [9] was “inactive” throughout. Further, the Potency result in [12], in assay [13], in assay [14], in [16] and in assay [17] was “inactive” in each case. Also, in assay [8], the compound was called inactive.
Regarding `Fc1ccc(C2(Cn3cncn3)OC2c2ccccc2Cl)cc1` (stereo unspecified), the Potency entry in [1], in assay [18], in [19], in assay [20], in [6] and in assay [7] was “inactive” each time. For the same compound, the Potency entry in assay [15], in [9], in assay [12], in assay [14] and in assay [16] was “inactive” in each case. Besides, the Potency is 38.6 µM (active) in assay [4], 48.6 µM (active) in assay [10] and 43.6 µM (active) in assay [13]. Further, the outcome in assay [5] and in [8] was inactive. Moreover, the activity change, positive = activation in assay [11] is -40.8%.
On to `N#Cc1ccncc1`, for which the Potency result in assay [1], in assay [2], in [3], in assay [4], in [7] and in assay [9] was “inactive” each time. Moreover, the Potency result in [10], in assay [12], in assay [13], in assay [14], in [16] and in assay [17] was “inactive” in each case. In addition, the outcome in assay [5] and in assay [8] was inactive. Further, the activity change, positive = activation in [11] is 5.77%.
For `ClCCCN1CCN(c2cccc(Cl)c2)CC1`, the Potency entry in [1], in assay [18], in assay [19], in [3], in [4] and in [6] was “inactive” in each case. Further, the Potency entry in [7], in assay [15], in [9], in assay [10], in assay [12] and in assay [13] was “inactive” in each case. Also, the Potency entry in assay [14], in [16] and in assay [17] was “inactive” throughout. Besides, the outcome in assay [5] and in assay [8] was inactive. Further, the activity change, positive = activation in [11] is -4.21% [at 42.5 µM].
In the case of `CCCSP(=O)(OCC)Oc1ccc(Br)cc1Cl` (stereo unspecified), the Potency result in [1], in assay [18], in [19], in assay [3], in assay [6] and in assay [7] was “inactive” each time. Besides, the Potency result in assay [9], in [12], in assay [13], in assay [14], in [16] and in [17] was “inactive” throughout. In addition, the Potency in [20] is 13.3 µM (active). In addition, the call in assay [8] was inactive.
Regarding `CNC(=O)Oc1c(C(C)(C)C)cc(C)cc1C(C)(C)C`, the Potency entry in assay [1], in [2], in [19], in assay [3], in [6] and in assay [7] was “inactive” each time. The Potency entry in assay [15], in assay [9], in assay [12], in assay [13], in [14] and in assay [16] was “inactive” in each case. Further, the Potency entry in assay [17] is “inactive”. In assay [8], the compound was called inactive.
As for `CCN(CC)C(=O)[C@@H]1C=C2c3cccc4[nH]cc(c34)C[C@H]2N(C)C1`, the Potency result in assay [1], in assay [19], in assay [20], in [7], in assay [9] and in assay [12] was “inactive” throughout. The Potency result in assay [14], in [16] and in [17] was “inactive” in each case. Besides, the call in [5] and in assay [8] was inactive. The activity change, positive = activation in assay [11] is -24.6% [at 240 µM].
